IL-1B inflam inh: blocks inflammasome-driven IL-1 beta release | THP-1 LPS/ATP IL-1B secretion, AlphaLISA, 16 h; active compounds read low | activity change, % at 57.5 µM | 4.7% of 360,000 active | AID 743279; in the data active = activity change below about -50%; inconclusive = mostly about -30% to -49%
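Secreted IL-1B measured by AlphaLISA bead assay after 16 h compound exposure of THP-1 cells; compounds (final up to 57.5 uM) added 1 h before LPS (250 ng/mL) and ATP (1.25 mM) stimulation; lower signal means less secretion.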
ClpP mod: qHTS Assay for Activators of ClpP; 1.9% of 340,000 active; AID 651965, 2013; Potency, µM (series often up to 57.5 µM); ATP-dependent Clp protease proteolytic subunit (Bacillus subtilis (strain 168)), P80244; purified B. subtilis ClpP, FRET peptide cleavage, 20 min; active = well fitted falling curve with a large enough effect; inconclusive = small, poorly fitted or top-dose-only effect; inactive = no such curve, though single readings can be large or run the other way; note: the source files actives as falling curves though it sought activators and does not explain the sign; nearly all actives have a fitted effect of over 65% in size
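FRET quenching reversal measured ClpP activation: 10 microg/mL B. subtilis ClpP at pH 8 with the FRET-FV decapeptide, read at 430 nm after 320 nm excitation. The 20-min minus 0-min signal was scaled between DMSO/no-enzyme wells and ADEP (5.8 microM final).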
TDP1 cell noCPT: qHTS for Inhibitors of human tyrosyl-DNA phosphodiesterase 1 (TDP1): qHTS in cells in absence of CPT; DT40 Tdp1-/- hTDP1 cells, no CPT, ATP luminescence, 48 h; Potency, µM (series often up to 46.2 µM), hits mostly inhibitors; 15% of 420,000 active; AID 686978, 2013; note: nearly all actives have a fitted effect of over 55% in size
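Growth kinetics read by CellTiter-Glo luminescence after ≥48 hr at 37 °C. Cells: DT40 Tdp1-/- stably carrying human TDP1, 400 per well, compound exposure in the absence of CPT (DMSO vehicle).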
D3 ag: agonists of human D3 dopamine receptor; max activation, %; P35462; AID 652048; D3R DiscoveRx beta-arrestin cells, luminescence, 90 min; 0.58% of 410,000 active; in the data active = max activation above about 30%
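Agonist mode: compounds and dopamine controls were applied to plated cells for 90 min at 37 degrees C after an overnight attachment at 1500 cells/well. Luminescent read-out followed 30 - 60 minutes at room temperature with DiscoveRx detection reagent.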
TDP1 cell CPT: DT40-hTDP1 cell growth loss with CPT | chicken DT40 Tdp1-/-;hTDP1 cells + 20 nM CPT, ATP luminescence, 48 h | Potency, µM (doses to about 46.2 µM), actives largely listed as inhibitors | 12% of 420,000 active | AID 686979; note: nearly all actives have a fitted effect of over 55% in size
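Chicken DT40 Tdp1-/- cells stably complemented with human TDP1 were seeded at 400 cells/well in medium containing 20 nM camptothecin, exposed to pin-transferred compounds, and grown at 37 °C for at least 48 hr. Viability was read as ATP luminescence.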
DRD3 antagonist: antagonists of human D3 dopamine receptor; P35462; D3R cells, DiscoveRx beta-arrestin luminescence, antagonist mode; active compounds read low; max response, negative = inhibition, %; 2.5% of 360,000 active; AID 652054; in the data active = max response below about -50%; inconclusive = no clear call, values can overlap the other calls
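Cells plated overnight at 1500 cells/well, then exposed to library compounds with dopamine controls for 90 minutes at 37 degrees C. DiscoveRx reagent added for 30–60 minutes at room temperature; luminescence read, quantitative HTS format.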
A number is an active result; – = inactive; ? = inconclusive; · = not tested or not shown. An excerpt weighted towards active compounds, which were near 21% of everything screened. Unless noted, calls come from the whole dose curve; as a rule, active = well fitted inhibition curve with a large enough effect; inconclusive = small, poorly fitted or top-dose-only effect; inactive = flat fitted curve, though single readings scatter.

SMILES | IL-1B inflam inh | ClpP mod | TDP1 cell noCPT | D3 ag | TDP1 cell CPT | DRD3 antagonist
CCCCCC(=O)N/N=C(\C)c1ccc(N2CCCCC2)cc1 | – | – | ? | – | – | –
COc1cc(/C=N/NC(=O)c2cc(-c3ccccc3Cl)nc3ccccc23)cc(OC)c1O | – | · | 6.51µM | – | ? | –
O=C(CCn1ccnc1)Nc1ccc2ccccc2c1 | – | – | – | – | ? | –
O=C(CSc1nnc(CNC(=O)c2c(F)cccc2F)o1)NCc1ccc2c(c1)OCO2 | – | – | – | – | – | –
COc1ccc(-n2c(/C=C3\C(=O)N(C)c4ccccc43)nc3ccccc3c2=O)cc1 | · | · | ? | – | – | –
CCOc1ccccc1C1N=C(c2ccc(OC)cc2)CC(c2ccccc2O)N1 (stereo not drawn) | – | – | 16µM | – | 21µM | –
C=CCn1c(SCC(=O)c2c(N)n(CCC)c(=O)n(C)c2=O)nc2sc(CC)cc2c1=O | – | – | 5.8µM | – | 6.5µM | –
CC(=O)c1ccc(NC(=O)c2ccc3snnc3c2)cc1 | – | – | – | – | – | –
CCCCOc1cccc(C2/C(=C(/O)c3ccc4c(c3)CC(C)O4)C(=O)C(=O)N2CCN2CCOCC2)c1 (stereo not drawn) | – | – | – | – | – | –
COc1ccccc1N1CCN(C(=O)CCC(=O)N2CCN(c3ccccc3OC)CC2)CC1 | – | – | ? | – | – | –
CCOC(=O)c1ccccc1NC(=O)c1cn(-c2ccc(OC)cc2)c(=O)c2ccccc12 | – | ? | ? | – | ? | –
O=C(CCCN1C(=O)c2cccc3cccc(c23)C1=O)Nc1ccon1 | – | · | – | – | – | –
COc1ccc2nc(C)cc(NCc3ccc(F)cc3)c2c1 | -79 | · | 23µM | – | ? | –
O=C1c2ccccc2C(=O)N1CCc1csc(-c2ccc(F)cc2)n1 | – | – | – | 30 | – | –
Oc1ccc(C=NNc2nc3ccccc3s2)c(O)c1 | – | · | 4.1µM | – | 3.7µM | –
CCc1ccc(N2C(=O)CC(N3CCN(Cc4ccc5c(c4)OCO5)CC3)C2=O)cc1 (stereo not drawn) | – | · | – | – | – | –
Cc1ccn2c(Nc3ccc(F)cc3)c(-c3ccccn3)nc2c1 | · | – | 13µM | – | 10.3µM | ·
Oc1c(Cl)cc(Cl)cc1/C=N/c1nc(-c2ccc(Cl)cc2)cs1 | – | – | ? | – | – | -82
CCCN1C(=O)/C(=C/c2c(N3CCNC(=O)C3CC(=O)OCC)nc3c(C)cccn3c2=O)SC1=S (stereo not drawn) | – | – | 16µM | – | 18µM | –
CCOC(=O)c1cc(C)n(CC2CCC(C(=O)Nc3ccc(C)c(F)c3)CC2)c1C (stereo not drawn) | · | – | – | – | ? | ·
COc1ccc2cc(C(=O)/C=C/c3cc(OC)c(OC)c(OC)c3)ccc2c1 | -62 | · | 21µM | – | 26µM | –
CC(C)OCCCNC(=O)c1cc(-c2cccs2)nc2ccccc12 | – | – | ? | – | 16µM | –
CC1=Nc2cc(C(=O)NCCc3ccc(Cl)cc3)ccc2Sc2c(C)ccc(C)c21 | · | – | · | – | · | ·
O=C(Nc1ccccn1)c1nc(-c2ccccc2)n(-c2ccccc2)n1 | – | – | ? | – | ? | –
COc1ccc(NC(=O)c2ccc(NC(=O)COC(=O)c3cnc(C)cn3)cc2)cc1 | – | · | – | – | – | –
SMILES | IL-1B inflam inh | ClpP mod | TDP1 cell noCPT | D3 ag | TDP1 cell CPT | DRD3 antagonist
CCCCn1c(CCC(=O)O)nc2cc(S(=O)(=O)N3CCCC3)ccc21 | – | – | – | – | – | –
O=C(c1cc(=O)c2ccccc2o1)N1CCN(c2cccc(Cl)c2)CC1 | – | · | ? | – | ? | –
Cc1ccc(C(=O)NC2(C(F)(F)F)N=C(c3ccccc3)N(Cc3ccccc3)C2=O)cc1 (stereo not drawn) | · | – | 26µM | – | ? | ·
O=C(Cn1nnc(-c2ccc(Cl)cc2)n1)NC(=O)NC1CCCC1 | – | – | – | – | – | –
Cc1ccc(-n2ncc(-c3n[nH]c(=S)o3)c2N)cc1C | – | – | ? | – | – | –
O=C(CCS(=O)(=O)c1cc(Br)cc2c1N(C(=O)C1CC1)CC2)N1CCN(c2ccccc2)CC1 | · | – | – | – | – | ·
CCOC(=O)N1CCN(C(=O)c2cn(CC(C)C)c(=O)c3c2c2ccccc2n3C)CC1 | – | 25µM | ? | – | ? | –
COc1ccccc1-c1ccnc(-n2ncc(C(=O)N[C@H]3CCCCNC3=O)c2C2CC2)n1 | · | · | 21µM | · | ? | ·
O=C(CCn1cnc2onc(-c3ccc(F)cc3)c2c1=O)N1CCN(c2cccc(Cl)c2)CC1 | · | – | 16.4µM | – | 16.4µM | ·
COC(=O)c1cc(NC(=O)c2cc(-c3ccc(OC)cc3)oc2C(F)(F)F)ccc1N1CCOCC1 | – | ? | ? | – | ? | –
COC(=O)c1ccccc1S(=O)(=O)N1CCC(C(=O)NCCC2=CCCCC2)CC1 | – | – | ? | – | ? | –
O=C(Cc1ccc(NC(=O)C2CCCN(C(=O)c3ccccc3)C2)cc1)Nc1ccc(C(=O)N2CCOCC2)cc1 (stereo not drawn) | ? | – | ? | – | ? | –
Cc1ccc(C)c(N/C(N)=N/c2nc(C)cc(C)n2)c1 | -111 | 32µM | 13µM | – | 21µM | –
CCOc1ccc(-c2nc(C#N)c(NCC(C)C)o2)cc1 | – | 39.8µM | – | – | ? | –
COc1ccccc1CC(=O)Nc1ccc(-c2nnc(-c3ccco3)o2)cc1 | ? | ? | 16µM | – | ? | –
COC(=O)c1ccc(CSc2nnc(CNC(=O)c3ccccc3F)o2)o1 | – | – | – | – | – | –
Cc1cccc(Cc2c(C)nc3nc(SCC(=O)NCc4ccccc4)nn3c2C)c1 | · | – | ? | – | 21µM | ·
CC1CCN(S(=O)(=O)c2ccc(NC(=O)C3CC3)cc2)CC1 | – | · | – | – | ? | –
O=C(O)C1CCN(C(=O)CCN2C(=O)S/C(=C\c3ccccc3)C2=O)CC1 | – | – | – | – | ? | –
COc1ccc(-c2nc3ccc(Cl)cn3c2Cc2ccc(C)cc2)cc1OC | – | – | ? | – | ? | –
CCC(=O)Nc1sc2c(c1C(N)=O)CCN(C(C)=O)C2 | – | – | – | – | – | ?
